Laboratory results: the OligoGym collection

molecular target: FAM73A; assay: pooled miR-30 sensor sort-seq; sequence = guide strand; settings: shRNA
Further: reference of the scale not given here.

Sequence	sensor-assay potency score (higher = more potent)
TTTAATATCATCTTCATCTGCT	0.76
TTAAGTATAAGTTCTCTGGAGT	-0.00837
TTGAATAGCGCACCTTCTCAAA	-1.12
TACTGGAACAACTTGAACCTTT	0.0533
TTGAACCTTTGTCTGATGCTGC	0.182
TTCTGTTTCAGCACCGACCAAC	-0.471
TATCTTTATCAATATCATCAGC	-1.22
TAGCATAGTTACAAACTTGAGA	-0.258
AACAACTTGAACCTTTGTCTGA	-0.33
TAGACAACTACTTGTATGCCTC	-0.255

molecular target: FAM75A3; assay: as above; settings: shRNA

Sequence	sensor-assay potency score (higher = more potent)
TTCGTCCTGAAGCTGCATCAGA	-0.939
TGATTCGTCCTGAAGCTGCATC	-0.869
TGGTGATTCGTCCTGAAGCTGC	-1.37
TTCACTAACAACCTCCTCCATA	-0.534
AAATTCACTAACAACCTCCTCC	0.396
TAAACTTCTCACTCTTGTGAAT	-1.14

molecular target: FAM89B; assay: as above; settings: shRNA

Sequence	sensor-assay potency score (higher = more potent)
TGACAGGACGACGCGGGCCGGC	-1.62
TAGTCCTGGATTGACTCGTACA	-1.39
AACATCTCCTTGCGCAGCGCGG	-1.39
TGTAGTCCTGGATTGACTCGTA	-0.175
ATCGGGAGGCTCCTCGTCGTCA	-1.39
TTGCGCAGCGCGGCCAGCGCTG	-1.52
TTTGTAGTCCTGGATTGACTCG	-1.36
TTAAGGAGGCCGCTGAGGCCGC	-1.49
TCAGGTCTTGGCACAGGTGTTT	-0.832
TTGTAGTCCTGGATTGACTCGT	0.301
TCCTGGATTGACTCGTACAGGC	-1.73
TGGATTGACTCGTACAGGCCCC	-0.992

molecular target: FAM9C; assay: as above; settings: shRNA

Sequence	sensor-assay potency score (higher = more potent)
TTAACTAAACACTGTCATGTGG	0.189
AACATTTTTAATTCTGTTCTTT	-0.182
TAACAGGTTTTCTTTCCTCATG	-1.34
ATTCTGTTCTTTATTTCGCTGC	-0.428
TATTTTAATTTGTTCTTCCTTT	-0.236
TAACTAAACACTGTCATGTGGT	0.0242
TTACTGGATCCTTTCCTGCAAG	-1.19
AATATCTTCTAGCTCCTTGGTA	-0.174
ATCAGTTACATCTCCCTCCTTT	-0.105
TTTTGCAATCTTTTCAATCCTT	0.00533
TTTGCAATCTTTTCAATCCTTT	-0.0948
